Experimental data taken from PubChem BioAssay (NCATS).
Results filed as inconclusive are left out. Active and inactive are the calls of the source. The call rests on the fitted dose curve; in most records, active means well fitted curve in the direction sought with a large enough effect; inconclusive means small, poorly fitted or top-dose-only effect, or another doubt; inactive means no such curve, though single readings can be large; an effect the other way counts as inactive or inconclusive.

Legend:
[1] = qHTS to identify inhibitors of the type 1 interferon - major histocompatibility complex class I in skeletal muscle: primary screen against the NCATS Pharmaceutical Collection (AID 1347407);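 further: luminescence of HiBiT knocked into endogenous HLA-B as interferon-induced MHC class I level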
Method in brief: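 Compounds […] were added to CRISPR-engineered HLA-B-HiBiT C25cl48 human myoblasts with 4.0 ng/ml IFN-beta. After 24 hrs at 37 C, cells were lysed and HiBiT luminescence measured.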

[2] = target: Protein phosphatase 1D (Homo sapiens) (UniProt O15297); assay: RapidFire Mass Spectrometry qHTS Assay for Modulators of WT P53-Induced Phosphatase 1 (WIP1) (AID 1347424);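 further: amount of dephosphorylated VEPPL-S-QETFS peptide product formed by WIP1; series mostly up to about 63 µM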
Sequence of Protein phosphatase 1D (Homo sapiens) (O15297 whole entry, looked up): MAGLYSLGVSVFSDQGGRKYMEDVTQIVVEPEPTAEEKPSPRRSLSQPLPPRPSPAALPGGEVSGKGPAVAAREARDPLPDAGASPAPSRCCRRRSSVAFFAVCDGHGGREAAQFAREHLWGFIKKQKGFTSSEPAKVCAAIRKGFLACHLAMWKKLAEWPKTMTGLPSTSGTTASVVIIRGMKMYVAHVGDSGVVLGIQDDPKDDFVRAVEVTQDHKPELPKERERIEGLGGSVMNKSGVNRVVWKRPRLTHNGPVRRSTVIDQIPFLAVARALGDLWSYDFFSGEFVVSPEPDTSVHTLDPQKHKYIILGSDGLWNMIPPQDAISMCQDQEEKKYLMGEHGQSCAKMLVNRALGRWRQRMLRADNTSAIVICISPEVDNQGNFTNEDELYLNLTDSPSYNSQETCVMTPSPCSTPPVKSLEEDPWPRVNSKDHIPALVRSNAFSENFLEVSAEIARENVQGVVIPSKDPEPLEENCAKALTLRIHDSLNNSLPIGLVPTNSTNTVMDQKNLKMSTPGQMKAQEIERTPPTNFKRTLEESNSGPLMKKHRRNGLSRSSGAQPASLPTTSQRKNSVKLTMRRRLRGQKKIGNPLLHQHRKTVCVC
Method in brief: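 10 nM WIP1 + cpd, 1 h RT; + 2 uM VEPPL-pS-QETFS, 5 min RT; stop 0.5% formic acid; labelled product standard 1 uM; RapidFire MS. Buffer 50 mM Tris pH 7.5, 30 mM MgCl2, 1 mM TCEP.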

[3] = target: Protein phosphatase 1D (Homo sapiens) (UniProt O15297); assay: Rhodamine-PBP qHTS Assay for Modulators of WT P53-Induced Phosphatase 1 (WIP1) (AID 1347425)
Method in brief: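 Steps: enzyme with Rh-PBP sensor and compounds, room-temperature incubation of 1 hr, baseline read, addition of VEPPL-pS-QETFS (10 uM final), kinetic fluorescence reads at 525/598 nm. Activity equals final minus baseline signal.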

[4] = Primary qHTS for inhibitors of La Crosse Virus (LACV) - induced cell death in SH-SY5Y cells (AID 1508616);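 further: top concentration of the series differs between compounds; higher means more rescue of cells from virus-induced death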
Method in brief: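 Readout was luminescence from ATPLite 1step added after a 6-day LACV infection (0.01 MOI) of SH-SY5Y cells that had received pin-transferred compound 24 hr after seeding.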

[5] = target: Calcium and integrin-binding protein 1 (Homo sapiens) (UniProt Q99828); assay: Primary qHTS for Identification of Calcium Integrin Binding Protein 1 (CIB1) Competitor (AID 1508620);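 further: GST tagged CIB1 binding a fluorescein labelled alphaIIb integrin peptide tracer; top concentration of the series differs between compounds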
Sequence of Calcium and integrin-binding protein 1 (Homo sapiens) (Q99828 whole entry, looked up): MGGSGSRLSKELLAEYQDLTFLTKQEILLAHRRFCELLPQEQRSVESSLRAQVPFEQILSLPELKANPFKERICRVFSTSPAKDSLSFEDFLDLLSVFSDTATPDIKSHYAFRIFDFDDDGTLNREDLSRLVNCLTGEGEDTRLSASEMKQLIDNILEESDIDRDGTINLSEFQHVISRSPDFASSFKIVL
Method in brief: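 CIB1-GST (1 uM final) and compound incubated 15 min at room temperature before adding FITC-alphaIIb peptide tracer (100 nM final). Competition for binding read by fluorescence polarization (ex 480, em 540) after another 15 min at room temperature.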

Measured: Potency

NS(=O)(=O)Cc1noc2ccccc12
inactive: all assays above

COc1ccc(C(Cl)=C(c2ccc(OC)cc2)c2ccc(OC)cc2)cc1
inactive: all assays above

COP(=O)(OC)OC(c1ccc(Cl)cc1)P(=O)(OC)OC (stereo not given)
inactive: all assays above

Nc1nc(N)c(-c2ccccc2)s1
inactive: all assays above

Cc1c[nH]c2ccccc12
inactive: all assays above

N/C(=N\N=C\c1ccc(Cl)cc1)N/N=C/c1ccc(Cl)cc1
inactive: all assays above

CCCCOC(=O)CC(CC(=O)OCCCC)(OC(C)=O)C(=O)OCCCC
inactive: all assays above

CC[N+](C)(CC)CCOC(=O)C(O)(c1ccccc1)C1CCCCC1 (stereo not given)
inactive: all assays above

O=S(=O)(O)c1ccc(O)cc1
inactive: all assays above

Cl/C(=C\n1cncn1)c1ccc(Cl)cc1Cl
inactive: all assays above

COc1ccc(CCN(C)CCCN2CCc3cc(OC)c(OC)cc3CC2=O)cc1OC
inactive: all assays above

C/C=C/c1ccc(O)c(OC)c1
inactive: all assays above

CC1(C)OC[C@@H]2O[C@@]3(C(=O)O)OC(C)(C)O[C@H]3[C@@H]2O1
inactive: all assays above
